The text below walks through data of PubChem BioAssay (NCI).

The nature of experiment [1]: NCI Yeast Anticancer Drug Screen. Data for the rad50 strain (AID 155).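 Note: 0% = growth of vehicle-only cultures of the same strain.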 Conditions: S. cerevisiae rad50 strain growth inhibition, active compounds read high. The gist of the method:
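DNA repair mutant yeast, compound exposure, growth read-out; inhibition is taken relative to vehicle.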

Experiment [2] can be described thus: NCI Yeast Anticancer Drug Screen. Data for the mec2-1 strain (AID 157). As to conditions: S. cerevisiae mec2-1 strain, active compounds read high. Summed up: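 Cells of the genetically defined mec2-1 yeast strain are incubated with test compound. Inhibition of growth is calculated against vehicle-treated controls.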
The nature of experiment [3]: NCI Yeast Anticancer Drug Screen. Data for the sgs1 mgt1 strain (AID 161).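 Note: 0% = growth of cultures given vehicle only.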 As to conditions: S. cerevisiae sgs1 mgt1 strain, active compounds read high. Summed up:
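Genetically altered yeast, compound exposure, growth inhibition relative to vehicle.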

Experiment [4] can be described thus: NCI Yeast Anticancer Drug Screen. Data for the cln2 rad14 strain (AID 165).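 Note: 0% = growth equal to vehicle treated cultures.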 As to conditions: S. cerevisiae cln2 rad14 strain, active compounds read high. The gist of the method: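 The screen exposed genetically defined yeast (cln2 rad14) to test compounds and scored growth inhibition relative to vehicle-treated controls.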
The nature of experiment [5]: NCI Yeast Anticancer Drug Screen. Data for the bub3 strain (AID 167). Conditions: S. cerevisiae bub3 mutant strain, active compounds read high. The gist of the method: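 In this screen, a yeast mutant lacking normal mitotic checkpoint function is challenged with compound. Relative growth versus vehicle gives the inhibition value.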
The nature of experiment [6]: NCI Yeast Anticancer Drug Screen. Data for the mlh1 rad18 strain (AID 175). Conditions: S. cerevisiae mlh1 rad18 strain growth inhibition, active compounds read high. The gist of the method:
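Compound-treated yeast growth, normalised to vehicle controls. Strain bears defined DNA repair mutations.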

Where [7] appears, read: at 5.0 µM (retest, dose inferred, filed as 0.5).
Setting [8] is: at 50.0 µM (retest, dose inferred, filed as 5.0).

The structures appear in SMILES notation. About 79,000 compounds went through this panel and 15% of them were active in at least one assay; those are over-represented in the sample as a whole. Unmarked numbers belong to inactive results. Calls of active or inactive are those of the source. Cut-off read from the data, not from the text of the source: active = growth inhibition above about 70%; inactive = the rest.

Regarding `CCCCCCCCCCCC(=O)C(=O)c1ccc(O)cc1O`, the growth inhibition was 52% in experiment [1] (setting [7]); 88% (active) in experiment [1] (setting [8]); 93.8% (active) in experiment [1] (at 50.0 µM); 87% (active) in experiment [2] (setting [7]); 93% (active) in experiment [2] (setting [8]); 97.3% (active) in experiment [2] (at 50.0 µM). The growth inhibition in experiment [3] (setting [7]) was 91% (active); in experiment [3] (setting [8]), 92% (active); in experiment [3] (at 50.0 µM), 96.4% (active); in experiment [4] (setting [7]), 25%; in experiment [4] (setting [8]), 84% (active); in experiment [4] (at 50.0 µM), 95.5% (active). Also, the growth inhibition in experiment [5] (setting [7]) was 45%; in experiment [5] (setting [8]), 90% (active); in experiment [5] (at 50.0 µM), 95.8% (active); in experiment [6] (setting [7]), 87% (active); in experiment [6] (setting [8]), 92% (active); in experiment [6] (at 50.0 µM), 96.7% (active).

Take `COc1cccc(/C=C2\CCCc3ccccc3C2=O)c1`: the growth inhibition in experiment [1] (setting [7]) was 1%; in experiment [1] (setting [8]), 20%; in experiment [1] (at 50.0 µM), 52.4%; in experiment [2] (setting [7]) it was 7%; in experiment [2] (setting [8]), 45%; in experiment [2] (at 50.0 µM) it was 22.3%. For the same compound, the growth inhibition was 14% in experiment [3] (setting [7]); 67% in experiment [3] (setting [8]); 80.3% (active) in experiment [3] (at 50.0 µM); -7% in experiment [4] (setting [7]); 6% in experiment [4] (setting [8]); 26.6% in experiment [4] (at 50.0 µM). Further, the growth inhibition in experiment [5] (setting [7]) was 72% (active); in experiment [5] (setting [8]) it was 87% (active); in experiment [5] (at 50.0 µM) it was 74.4% (active); in experiment [6] (setting [7]) it was 10%; in experiment [6] (setting [8]), 60%; in experiment [6] (at 50.0 µM), 63.6%.

With `O=Cc1[nH]c(=S)[nH]c(=O)c1CCCc1ccccc1`, the growth inhibition in experiment [1] (setting [7]) was -15%; in experiment [1] (setting [8]) it was 79% (active); in experiment [1] (at 50.0 µM), 95.8% (active); in experiment [2] (setting [7]) it was -7%; in experiment [2] (setting [8]), 90% (active); in experiment [2] (at 50.0 µM), 78.2% (active). Moreover, the growth inhibition was 15% in experiment [3] (setting [7]); 97% (active) in experiment [3] (setting [8]); 98.5% (active) in experiment [3] (at 50.0 µM); 17% in experiment [4] (setting [7]); 92% (active) in experiment [4] (setting [8]); 82.3% (active) in experiment [4] (at 50.0 µM). Further, the growth inhibition in experiment [5] (setting [7]) is 5%; in experiment [5] (setting [8]), 95% (active); in experiment [5] (at 50.0 µM), 85% (active); in experiment [6] (setting [7]) it was 11%; in experiment [6] (setting [8]), 97% (active); in experiment [6] (at 50.0 µM) it was 98.2% (active).

In the case of `C=C(CN(C)C)C(=O)c1ccc(OC2OC(COC(C)=O)C(OC(C)=O)C(OC(C)=O)C2OC(C)=O)cc1` (configuration not stated), the growth inhibition in experiment [1] (setting [7]) was -1%; in experiment [1] (setting [8]), 2%; in experiment [1] (at 50.0 µM), -5.65%; in experiment [2] (setting [7]), 0%; in experiment [2] (setting [8]), 5%; in experiment [2] (at 50.0 µM), -18.4%. Further, the growth inhibition in experiment [3] (setting [7]) was 3%; in experiment [3] (setting [8]), -43%; in experiment [3] (at 50.0 µM) it was -8.8%; in experiment [4] (setting [7]), 7%; in experiment [4] (setting [8]), 2%; in experiment [4] (at 50.0 µM), 10.4%. For the same compound, the growth inhibition in experiment [5] (setting [7]) is 15%; in experiment [5] (setting [8]), 4%; in experiment [5] (at 50.0 µM) it was -3.75%; in experiment [6] (setting [7]), 5%; in experiment [6] (setting [8]) it was 2%; in experiment [6] (at 50.0 µM), -18.9%.

As to `CSC(=S)n1nc(-c2ccccc2)c(N=Nc2ccccc2[N+](=O)[O-])c1C`, the growth inhibition was -1% in experiment [1] (setting [7]); 92% (active) in experiment [1] (setting [8]); 97% (active) in experiment [1] (at 50.0 µM); -4% in experiment [2] (setting [7]); 96% (active) in experiment [2] (setting [8]); 96.2% (active) in experiment [2] (at 50.0 µM). Also, the growth inhibition in experiment [3] (setting [7]) is 5%; in experiment [3] (setting [8]), 96% (active); in experiment [3] (at 50.0 µM), 97% (active); in experiment [4] (setting [7]), -12%; in experiment [4] (setting [8]), 94% (active); in experiment [4] (at 50.0 µM), 92% (active). Further, the growth inhibition in experiment [5] (setting [7]) was 0%; in experiment [5] (setting [8]), 95% (active); in experiment [5] (at 50.0 µM), 94.3% (active); in experiment [6] (setting [7]), -1%; in experiment [6] (setting [8]), 93% (active); in experiment [6] (at 50.0 µM) it was 98% (active).

For the compound `CC(C)=C1C=C2CCC3C(C)(C(=O)O)CCCC3(C)C2CC1` (configuration not stated) (tested in a mixture with another compound), the growth inhibition was -4% in experiment [1] (setting [7]); 90% (active) in experiment [1] (setting [8]); 72.5% (active) in experiment [1] (at 50.0 µM); -5% in experiment [2] (setting [7]); 61% in experiment [2] (setting [8]); 40.1% in experiment [2] (at 50.0 µM). The growth inhibition in experiment [3] (setting [7]) is -5%; in experiment [3] (setting [8]) it was 48%; in experiment [3] (at 50.0 µM), 59.4%; in experiment [4] (setting [7]), -5%; in experiment [4] (setting [8]), 47%; in experiment [4] (at 50.0 µM) it was 20.3%. Also, the growth inhibition in experiment [5] (setting [7]) was -7%; in experiment [5] (setting [8]) it was 98% (active); in experiment [5] (at 50.0 µM) it was 38.8%; in experiment [6] (setting [7]), -1%; in experiment [6] (setting [8]), 76% (active); in experiment [6] (at 50.0 µM), 60.8%.

In the case of `Brc1ccc(CCNCCN2CCCCC2)cc1`, the growth inhibition is 19% in experiment [1] (setting [7]); 65% in experiment [1] (setting [8]); 50.9% in experiment [1] (at 50.0 µM); 25% in experiment [2] (setting [7]); 68% in experiment [2] (setting [8]); 21% in experiment [2] (at 50.0 µM). Moreover, the growth inhibition in experiment [3] (setting [7]) was 24%; in experiment [3] (setting [8]), 68%; in experiment [3] (at 50.0 µM) it was 63.2%; in experiment [4] (setting [7]) it was 45%; in experiment [4] (setting [8]), 61%; in experiment [4] (at 50.0 µM), 37.6%. Moreover, the growth inhibition is 15% in experiment [5] (setting [7]); 57% in experiment [5] (setting [8]); 61.1% in experiment [5] (at 50.0 µM); 25% in experiment [6] (setting [7]); 89% (active) in experiment [6] (setting [8]); 45% in experiment [6] (at 50.0 µM).

For the compound `CCc1[nH]c2ccccc2c1C(c1c(CC)[nH]c2ccccc12)C1CCCCC1=O` (configuration not stated), the growth inhibition in experiment [1] (setting [7]) is 1%; in experiment [1] (setting [8]), 91% (active); in experiment [1] (at 50.0 µM), 93.2% (active); in experiment [2] (setting [7]), -8%; in experiment [2] (setting [8]), 97% (active); in experiment [2] (at 50.0 µM) it was 88.8% (active). Moreover, the growth inhibition in experiment [3] (setting [7]) is -10%; in experiment [3] (setting [8]), 96% (active); in experiment [3] (at 50.0 µM), 92.2% (active); in experiment [4] (setting [7]) it was 0%; in experiment [4] (setting [8]) it was 95% (active); in experiment [4] (at 50.0 µM), 95.2% (active). Besides, the growth inhibition in experiment [5] (setting [7]) is 0%; in experiment [5] (setting [8]), 95% (active); in experiment [5] (at 50.0 µM), 79.8% (active); in experiment [6] (setting [7]), -9%; in experiment [6] (setting [8]), 97% (active); in experiment [6] (at 50.0 µM), 95.6% (active).

Turning to `Nc1ccc(SCCCc2c(N)nc(N)nc2N)cc1`, the growth inhibition was -8% in experiment [1] (setting [7]); 4% in experiment [1] (setting [8]); 57.5% in experiment [1] (at 50.0 µM); 1% in experiment [2] (setting [7]); -8% in experiment [2] (setting [8]); 92.2% (active) in experiment [2] (at 50.0 µM). Moreover, the growth inhibition in experiment [3] (setting [7]) is 27%; in experiment [3] (setting [8]), 11%; in experiment [3] (at 50.0 µM) it was 20.6%; in experiment [4] (setting [7]), -16%; in experiment [4] (setting [8]), -17%; in experiment [4] (at 50.0 µM), 91.8% (active). Moreover, the growth inhibition is -9% in experiment [5] (setting [7]); -12% in experiment [5] (setting [8]); 95% (active) in experiment [5] (at 50.0 µM); 6% in experiment [6] (setting [7]); 32% in experiment [6] (setting [8]); 82.2% (active) in experiment [6] (at 50.0 µM).
